# Reference: PubChem BioAssay (NCI)
# The panel holds about 79,000 compounds, 15% with a hit somewhere; the sample as a whole holds those more often. Values without a mark were called inactive. The source made the active and inactive calls. Rule as the data show it: active = growth inhibition above about 70%; inactive = the rest.
# How the values were obtained:
# [1] = NCI Yeast Anticancer Drug Screen. Data for the rad52 strain (AID 147);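 also: 0% = growth of vehicle-treated control cultures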; settings: S. cerevisiae rad52 mutant growth inhibition, active compounds read high
# Procedure, shortened: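 Vehicle-treated cultures served as the reference for growth inhibition of compound-exposed yeast bearing a DNA repair mutation.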
# [2] = NCI Yeast Anticancer Drug Screen. Data for the wt1 strain (AID 149);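 also: 0% = growth of vehicle-treated wt1 cultures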; settings: S. cerevisiae wt1 strain (SPY 50644) growth inhibition, active compounds read high
# Procedure, shortened: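 Using yeast strain wt1, compound-induced growth inhibition was determined against vehicle-treated cultures.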
# [3] = NCI Yeast Anticancer Drug Screen. Data for the rad50EPP+ strain (AID 151);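 also: 0% = growth of vehicle-treated control cultures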; settings: S. cerevisiae rad50 mutant strain, active compounds read high
# Procedure, shortened: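 In this screen, rad50EPP+ yeast were exposed to compounds. Growth inhibition was scored against vehicle-treated controls.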
# [4] = NCI Yeast Anticancer Drug Screen. Data for the mgt1 strain (AID 153); settings: S. cerevisiae mgt1 mutant growth inhibition, active compounds read high
# Procedure, shortened: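 mgt1 strain exposed; growth vs vehicle control recorded as inhibition.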
# [5] = NCI Yeast Anticancer Drug Screen. Data for the rad50 strain (AID 155);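 also: 0% = growth of vehicle-only cultures of the same strain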; settings: S. cerevisiae rad50 strain growth inhibition, active compounds read high
# Procedure, shortened: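 Relative growth inhibition (compound vs vehicle) was measured in yeast with a defined repair-gene alteration.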
# [6] = NCI Yeast Anticancer Drug Screen. Data for the mec2-1 strain (AID 157); settings: S. cerevisiae mec2-1 strain, active compounds read high
# Procedure, shortened: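 Vehicle-treated cultures served as reference for growth inhibition of compound-exposed mec2-1 yeast.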
# [7] = NCI Yeast Anticancer Drug Screen. Data for the rad14 strain (AID 159);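 also: 0% = growth of vehicle-treated control cultures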; settings: S. cerevisiae rad14 strain growth inhibition, active compounds read high
# Procedure, shortened: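 Screen for anticancer potential: a yeast strain altered in DNA damage repair is grown with compound, and reduced growth is quantified against vehicle controls.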
# [8] = NCI Yeast Anticancer Drug Screen. Data for the sgs1 mgt1 strain (AID 161);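 also: 0% = growth of cultures given vehicle only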; settings: S. cerevisiae sgs1 mgt1 strain, active compounds read high
# Procedure, shortened: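 Read-out: growth inhibition vs vehicle controls. Cells: mutant yeast strain deficient in DNA damage repair.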
# [9] = NCI Yeast Anticancer Drug Screen. Data for the CLN2oe strain (AID 163);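 also: 0% = growth of vehicle-only control cultures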; settings: S. cerevisiae CLN2oe strain, active compounds read high
# Procedure, shortened: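 Inhibition relative to vehicle-treated yeast is reported. Cells: strain with genetic alteration in cell-cycle control, grown with compound.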
# [10] = NCI Yeast Anticancer Drug Screen. Data for the cln2 rad14 strain (AID 165);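 also: 0% = growth equal to vehicle treated cultures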; settings: S. cerevisiae cln2 rad14 strain, active compounds read high
# Procedure, shortened: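 Each compound was tested on cln2 rad14 yeast. Inhibition of growth was calculated against vehicle-exposed controls.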
# [11] = NCI Yeast Anticancer Drug Screen. Data for the bub3 strain (AID 167); settings: S. cerevisiae bub3 mutant strain, active compounds read high
# Procedure, shortened: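 Screening used yeast with an engineered genetic alteration affecting cell cycle control. Compound-exposed cultures were compared with vehicle cultures, and reduced growth was taken as inhibition.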
# [12] = NCI Yeast Anticancer Drug Screen. Data for the wt2 strain (AID 169);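 also: 0% = growth of vehicle-treated yeast cultures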; settings: S. cerevisiae wt2 strain growth inhibition, active compounds read high
# Procedure, shortened: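 Inhibition of yeast growth was determined after compound treatment, normalised to controls receiving only vehicle.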
# [13] = NCI Yeast Anticancer Drug Screen. Data for the mlh1 strain (AID 171);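 also: 0% = growth of vehicle-treated control cultures of the same strain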; settings: S. cerevisiae mlh1 strain growth inhibition, active compounds read high
# Procedure, shortened: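 Vehicle-normalised growth inhibition of a repair- or checkpoint-altered yeast strain following compound treatment.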
# [14] = NCI Yeast Anticancer Drug Screen. Data for the sgs1 strain (AID 173);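 also: 0% = growth of vehicle-only control cultures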; settings: S. cerevisiae sgs1 mutant, active compounds read high
# Procedure, shortened: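 Screen format: yeast with repair or checkpoint alterations, compound exposure, growth read relative to vehicle.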
# [15] = NCI Yeast Anticancer Drug Screen. Data for the mlh1 rad18 strain (AID 175); settings: S. cerevisiae mlh1 rad18 strain growth inhibition, active compounds read high
# Procedure, shortened: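 Vehicle-treated cultures served as the reference for growth inhibition in a yeast strain carrying DNA damage repair alterations exposed to each compound.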
# [16] = NCI Yeast Anticancer Drug Screen. Data for the rad18 strain (AID 177); settings: S. cerevisiae rad18 mutant growth inhibition, active compounds read high
# Procedure, shortened: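 Test articles were incubated with altered yeast defective in DNA damage repair. Results are given as inhibition of growth versus vehicle.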
# [17] = at 5.0 µM (retest, dose inferred, filed as 0.5)
# [18] = at 50.0 µM (retest, dose inferred, filed as 5.0)
smiles,measurement,setting,value
O=C1OC(OC/C(Br)=C(\Br)COC2OC(=O)C(Cl)=C2Cl)C(Cl)=C1Cl (stereo not drawn),growth inhibition,[1]; at 1.2 µM,0%
same,growth inhibition,[1]; at 3.7 µM,2%
same,growth inhibition,[1]; at 11.0 µM,3%
same,growth inhibition,[1]; at 33.0 µM,5%
same,growth inhibition,[1]; at 100.0 µM,15%
same,growth inhibition,[2]; at 1.2 µM,0%
same,growth inhibition,[2]; at 3.7 µM,0%
same,growth inhibition,[2]; at 11.0 µM,2%
same,growth inhibition,[2]; at 33.0 µM,8%
same,growth inhibition,[2]; at 100.0 µM,18%
same,growth inhibition,[3]; at 1.2 µM,-1%
same,growth inhibition,[3]; at 3.7 µM,1%
same,growth inhibition,[3]; at 11.0 µM,3%
same,growth inhibition,[3]; at 33.0 µM,6%
same,growth inhibition,[3]; at 100.0 µM,16%
same,growth inhibition,[4]; at 1.2 µM,-5%
same,growth inhibition,[4]; at 3.7 µM,-1%
same,growth inhibition,[4]; at 11.0 µM,2%
same,growth inhibition,[4]; at 33.0 µM,3%
same,growth inhibition,[4]; at 100.0 µM,9%
same,growth inhibition,[5]; at 1.2 µM,0%
same,growth inhibition,[5]; at 3.7 µM,1%
same,growth inhibition,[5]; [17],37%
same,growth inhibition,[5]; at 11.0 µM,0%
same,growth inhibition,[5]; at 33.0 µM,7%
same,growth inhibition,[5]; [18],91% (active)
same,growth inhibition,[5]; at 50.0 µM,98.7% (active)
same,growth inhibition,[5]; at 100.0 µM,15%
same,growth inhibition,[6]; at 1.2 µM,-2%
same,growth inhibition,[6]; at 3.7 µM,2%
same,growth inhibition,[6]; [17],20%
same,growth inhibition,[6]; at 11.0 µM,5%
same,growth inhibition,[6]; at 33.0 µM,13%
same,growth inhibition,[6]; [18],98% (active)
same,growth inhibition,[6]; at 50.0 µM,96.1% (active)
same,growth inhibition,[6]; at 100.0 µM,26%
same,growth inhibition,[7]; at 1.2 µM,1%
same,growth inhibition,[7]; at 3.7 µM,2%
same,growth inhibition,[7]; at 11.0 µM,4%
same,growth inhibition,[7]; at 33.0 µM,9%
same,growth inhibition,[7]; at 100.0 µM,16%
same,growth inhibition,[8]; [17],39%
same,growth inhibition,[8]; [18],99% (active)
same,growth inhibition,[8]; at 50.0 µM,93.1% (active)
same,growth inhibition,[9]; at 1.2 µM,-2%
same,growth inhibition,[9]; at 3.7 µM,-1%
same,growth inhibition,[9]; at 11.0 µM,2%
same,growth inhibition,[9]; at 33.0 µM,9%
same,growth inhibition,[9]; at 100.0 µM,14%
same,growth inhibition,[10]; [17],17%
same,growth inhibition,[10]; [18],96% (active)
same,growth inhibition,[10]; at 50.0 µM,57.6%
same,growth inhibition,[11]; at 1.2 µM,0%
same,growth inhibition,[11]; at 3.7 µM,-2%
same,growth inhibition,[11]; [17],13%
same,growth inhibition,[11]; at 11.0 µM,-4%
same,growth inhibition,[11]; at 33.0 µM,1%
same,growth inhibition,[11]; [18],93% (active)
same,growth inhibition,[11]; at 50.0 µM,93.6% (active)
same,growth inhibition,[11]; at 100.0 µM,16%
same,growth inhibition,[12]; at 1.2 µM,-1%
same,growth inhibition,[12]; at 3.7 µM,-2%
same,growth inhibition,[12]; at 11.0 µM,0%
same,growth inhibition,[12]; at 33.0 µM,3%
same,growth inhibition,[12]; at 100.0 µM,10%
same,growth inhibition,[13]; at 1.2 µM,-1%
same,growth inhibition,[13]; at 3.7 µM,0%
same,growth inhibition,[13]; at 11.0 µM,2%
same,growth inhibition,[13]; at 33.0 µM,4%
same,growth inhibition,[13]; at 100.0 µM,12%
same,growth inhibition,[14]; at 1.2 µM,-1%
same,growth inhibition,[14]; at 3.7 µM,0%
same,growth inhibition,[14]; at 11.0 µM,0%
same,growth inhibition,[14]; at 33.0 µM,6%
same,growth inhibition,[14]; at 100.0 µM,20%
same,growth inhibition,[15]; [17],53%
same,growth inhibition,[15]; [18],96% (active)
same,growth inhibition,[15]; at 50.0 µM,94.3% (active)
same,growth inhibition,[16]; at 1.2 µM,1%
same,growth inhibition,[16]; at 3.7 µM,3%
same,growth inhibition,[16]; at 11.0 µM,9%
same,growth inhibition,[16]; at 33.0 µM,24%
same,growth inhibition,[16]; at 100.0 µM,60%
Oc1ccc2c(c1)C(O)CCCC2 (stereo not drawn),growth inhibition,[1]; at 1.2 µM,5%
same,growth inhibition,[1]; at 3.7 µM,9%
same,growth inhibition,[1]; at 11.0 µM,25%
same,growth inhibition,[1]; at 33.0 µM,38%
same,growth inhibition,[1]; at 100.0 µM,86% (active)
same,growth inhibition,[2]; at 1.2 µM,-3%
same,growth inhibition,[2]; at 3.7 µM,-7%
same,growth inhibition,[2]; at 11.0 µM,-4%
same,growth inhibition,[2]; at 33.0 µM,-1%
same,growth inhibition,[2]; at 100.0 µM,18%
same,growth inhibition,[3]; at 1.2 µM,10%
same,growth inhibition,[3]; at 3.7 µM,25%
same,growth inhibition,[3]; at 11.0 µM,40%
same,growth inhibition,[3]; at 33.0 µM,53%
same,growth inhibition,[3]; at 100.0 µM,71% (active)
same,growth inhibition,[4]; at 1.2 µM,-2%
same,growth inhibition,[4]; at 3.7 µM,1%
same,growth inhibition,[4]; at 11.0 µM,4%
same,growth inhibition,[4]; at 33.0 µM,17%
same,growth inhibition,[4]; at 100.0 µM,71% (active)
same,growth inhibition,[5]; at 1.2 µM,4%
same,growth inhibition,[5]; at 3.7 µM,16%
same,growth inhibition,[5]; [17],31%
same,growth inhibition,[5]; at 11.0 µM,28%
same,growth inhibition,[5]; at 33.0 µM,46%
same,growth inhibition,[5]; [18],97% (active)
same,growth inhibition,[5]; at 50.0 µM,77.8% (active)
same,growth inhibition,[5]; at 100.0 µM,91% (active)
same,growth inhibition,[6]; at 1.2 µM,-3%
same,growth inhibition,[6]; at 3.7 µM,-1%
same,growth inhibition,[6]; [17],6%
same,growth inhibition,[6]; at 11.0 µM,2%
same,growth inhibition,[6]; at 33.0 µM,7%
same,growth inhibition,[6]; [18],82% (active)
same,growth inhibition,[6]; at 50.0 µM,58.6%
same,growth inhibition,[6]; at 100.0 µM,46%
same,growth inhibition,[7]; at 1.2 µM,5%
same,growth inhibition,[7]; at 3.7 µM,13%
same,growth inhibition,[7]; at 11.0 µM,23%
same,growth inhibition,[7]; at 33.0 µM,43%
same,growth inhibition,[7]; at 100.0 µM,95% (active)
same,growth inhibition,[8]; [17],65%
same,growth inhibition,[8]; [18],98% (active)
same,growth inhibition,[8]; at 50.0 µM,34.1%
same,growth inhibition,[9]; at 1.2 µM,-4%
same,growth inhibition,[9]; at 3.7 µM,-6%
same,growth inhibition,[9]; at 11.0 µM,-3%
same,growth inhibition,[9]; at 33.0 µM,7%
same,growth inhibition,[9]; at 100.0 µM,42%
same,growth inhibition,[10]; [17],0%
same,growth inhibition,[10]; [18],36%
same,growth inhibition,[10]; at 50.0 µM,35.4%
same,growth inhibition,[11]; at 1.2 µM,-9%
same,growth inhibition,[11]; at 3.7 µM,-8%
same,growth inhibition,[11]; [17],30%
same,growth inhibition,[11]; at 11.0 µM,-9%
same,growth inhibition,[11]; at 33.0 µM,-2%
same,growth inhibition,[11]; [18],96% (active)
same,growth inhibition,[11]; at 50.0 µM,66.2%
same,growth inhibition,[11]; at 100.0 µM,35%
same,growth inhibition,[12]; at 1.2 µM,-5%
same,growth inhibition,[12]; at 3.7 µM,-4%
same,growth inhibition,[12]; at 11.0 µM,25%
same,growth inhibition,[12]; at 33.0 µM,4%
same,growth inhibition,[12]; at 100.0 µM,69%
same,growth inhibition,[13]; at 1.2 µM,2%
same,growth inhibition,[13]; at 3.7 µM,10%
same,growth inhibition,[13]; at 11.0 µM,15%
same,growth inhibition,[13]; at 33.0 µM,29%
same,growth inhibition,[13]; at 100.0 µM,90% (active)
same,growth inhibition,[14]; at 1.2 µM,5%
same,growth inhibition,[14]; at 3.7 µM,19%
same,growth inhibition,[14]; at 11.0 µM,24%
same,growth inhibition,[14]; at 33.0 µM,43%
same,growth inhibition,[14]; at 100.0 µM,93% (active)
same,growth inhibition,[16]; at 1.2 µM,2%
same,growth inhibition,[16]; at 3.7 µM,10%
same,growth inhibition,[16]; at 11.0 µM,20%
same,growth inhibition,[16]; at 33.0 µM,36%
same,growth inhibition,[16]; at 100.0 µM,90% (active)
